From PubChem BioAssay AID1159580 (chemical genetic matrix, 2015)
Hit rate of the full screen: of about 5,500 compounds, about 2,000 (36%) were called active. Roughly 18% stayed inconclusive and do not appear here. No stated cut-off is given here; in the data, active means normalized growth mostly below about 0.91 (no sharp cut-off); inconclusive means no clear call, values can overlap the other calls; inactive means mostly above about 0.92. Some of the results follow.

Assay: chemical genetic growth profiling, strain panel (AID 1159580);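 further: tested at 20 µM; growth read once vehicle control cultures reached saturation at 30 °C; 1 = growth at the plate median or of vehicle wells; lower values mean less growth of the strain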
Details: growth OD

Measured: normalized growth

Cc1cc2cc3c(C)cc(=O)oc3c(C)c2o1
inactive: S. cerevisiae deletion strains, locus YKL009W, strain mrt4, active compounds read low 0.894 | S. cerevisiae deletion strains, locus YKL068W, active compounds read low 1.01 | S. cerevisiae deletion strains, locus YKL085W, strain MDH1 (second series), active compounds read low 0.992 | S. cerevisiae deletion strains, locus YKL085W, strain MDH1, active compounds read low 0.992 | S. cerevisiae deletion strains, locus YKL160W, strain elf1, active compounds read low 0.951 | S. cerevisiae deletion strains, locus YKL190W, strain CNB1, active compounds read low 0.981 | S. cerevisiae deletion strains, locus YKR001C, strain vps1, active compounds read low 0.916 | S. cerevisiae deletion strains, locus YKR026C, strain gcn3, active compounds read low 0.987 | S. cerevisiae deletion strains, locus YKR091W, strain srl3, active compounds read low 1.01 | S. cerevisiae deletion strains, locus YLL001W, strain dnm1, active compounds read low 0.993 | S. cerevisiae deletion strains, locus YLL026W, active compounds read low 0.981 | S. cerevisiae deletion strains, locus YLL041C, strain sdh2, active compounds read low 1.01 | S. cerevisiae deletion strains, locus YLR027C, strain aat2, active compounds read low 1 | S. cerevisiae deletion strains, locus YLR039C, strain RIC1, active compounds read low 0.927 | S. cerevisiae deletion strains, locus YLR058C, strain SHM2, active compounds read low 0.971 | S. cerevisiae deletion strains, locus YLR102C, strain apc9, active compounds read low 0.994 | S. cerevisiae deletion strains, locus YLR113W, strain HOG1, active compounds read low 1.02 | S. cerevisiae deletion strains, locus YLR221C, strain rsa3, active compounds read low 0.947 | S. cerevisiae deletion strains, locus YLR258W, strain gsy2, active compounds read low 0.956 | S. cerevisiae deletion strains, locus YLR262C, strain YPT6 (second series), active compounds read low 0.994 | S. cerevisiae deletion strains, locus YLR262C, strain YPT6, active compounds read low 0.912 | S. cerevisiae deletion strains, locus YLR268W, strain sec22, active compounds read low 0.898 | S. cerevisiae deletion strains, locus YLR320W, strain mms22, active compounds read low 0.909 | S. cerevisiae deletion strains, locus YLR330W, strain CHS5, active compounds read low 0.984 | S. cerevisiae deletion strains, locus YLR342W, strain FKS1 (second series), active compounds read low 0.915 | S. cerevisiae deletion strains, locus YLR342W, strain FKS1, active compounds read low 0.994 | S. cerevisiae deletion strains, locus YLR357W, strain rsc2, active compounds read low 1.1 | S. cerevisiae deletion strains, locus YLR370C, strain arc18, active compounds read low 0.986 | S. cerevisiae deletion strains, locus YLR371W, strain rom2, active compounds read low 0.99 | S. cerevisiae deletion strains, locus YLR384C, strain iki3, active compounds read low 1 | S. cerevisiae deletion strains, locus YML016C, strain PPZ1, active compounds read low 0.951 | S. cerevisiae deletion strains, locus YML120C, strain ndi1, active compounds read low 0.996 | S. cerevisiae deletion strains, locus YML124C, strain tub3, active compounds read low 0.986 | S. cerevisiae deletion strains, locus YMR058W, strain fet3, active compounds read low 0.945 | S. cerevisiae deletion strains, locus YMR078C, strain ctf18, active compounds read low 0.974 | S. cerevisiae deletion strains, locus YMR129W, active compounds read low 1.02 | S. cerevisiae deletion strains, locus YMR205C, strain PFK2, active compounds read low 1.03 | S. cerevisiae deletion strains, locus YMR223W, strain ubp8, active compounds read low 0.936 | S. cerevisiae deletion strains, locus YMR231W, strain pep5, active compounds read low 1 | S. cerevisiae deletion strains, locus YMR263W, strain SAP30, active compounds read low 0.908 | S. cerevisiae deletion strains, locus YMR307W, strain GAS1, active compounds read low 0.887 | S. cerevisiae deletion strains, locus YNL067W, strain RPL9B, active compounds read low 0.897 | S. cerevisiae deletion strains, locus YNL071W, strain lat1, active compounds read low 0.931 | S. cerevisiae deletion strains, locus YNL128W, strain TEP1, active compounds read low 0.975 | S. cerevisiae deletion strains, locus YNL153C, strain GIM3, active compounds read low 0.918 | S. cerevisiae deletion strains, locus YNL183C, strain NPR1, active compounds read low 0.924 | S. cerevisiae deletion strains, locus YNL209W, strain ssb2, active compounds read low 0.981 | S. cerevisiae deletion strains, locus YNL233W, strain BNI4, active compounds read low 0.885 | S. cerevisiae deletion strains, locus YNL250W, strain rad50, active compounds read low 0.963 | S. cerevisiae deletion strains, locus YNL271C, strain bni1, active compounds read low 0.964 | S. cerevisiae deletion strains, locus YNL298W, strain CLA4, active compounds read low 0.941 | S. cerevisiae deletion strains, locus YNL322C, strain KRE1 (second series), active compounds read low 1 | S. cerevisiae deletion strains, locus YNL322C, strain KRE1, active compounds read low 0.993 | S. cerevisiae deletion strains, locus YNR049C, strain mso1, active compounds read low 1.01 | S. cerevisiae deletion strains, locus YNR052C, strain pop2, active compounds read low 0.98 | S. cerevisiae deletion strains, locus YOL006C, strain TOP1, active compounds read low 0.585 | S. cerevisiae deletion strains, locus YOL012C, strain htz1 0.819 | S. cerevisiae deletion strains, locus YOL147C, strain pex11, active compounds read low 0.986 | S. cerevisiae deletion strains, locus YOR001W, strain rrp6, active compounds read low 0.972 | S. cerevisiae deletion strains, locus YOR061W, strain CKA2, active compounds read low 0.97 | S. cerevisiae deletion strains, locus YOR069W, strain VPS5, active compounds read low 0.974 | S. cerevisiae deletion strains, locus YOR070C, strain gyp1, active compounds read low 0.979 | S. cerevisiae deletion strains, locus YOR080W, strain dia2, active compounds read low 1 | S. cerevisiae deletion strains, locus YOR083W, strain WHI5, active compounds read low 0.941 | S. cerevisiae deletion strains, locus YOR106W, strain vam3, active compounds read low 0.98 | S. cerevisiae deletion strains, locus YOR136W, strain idh2, active compounds read low 0.969 | S. cerevisiae deletion strains, locus YOR144C, strain elg1, active compounds read low 0.979 | S. cerevisiae deletion strains, locus YOR184W, strain ser1, active compounds read low 0.875 | S. cerevisiae deletion strains, locus YOR231W, strain MKK1, active compounds read low 0.926 | S. cerevisiae deletion strains, locus YOR265W, strain rbl2, active compounds read low 0.995 | S. cerevisiae deletion strains, locus YOR270C, strain vph1, active compounds read low 0.872 | S. cerevisiae deletion strains, locus YOR290C, strain snf2, active compounds read low 0.949 | S. cerevisiae deletion strains, locus YOR316C, strain cot1, active compounds read low 0.989 | S. cerevisiae deletion strains, locus YPL051W, strain arl3, active compounds read low 0.982 | S. cerevisiae deletion strains, locus YPL055C, strain LGE1, active compounds read low 0.88 | S. cerevisiae deletion strains, locus YPL078C, strain atp4, active compounds read low 0.976 | S. cerevisiae deletion strains, locus YPL106C, strain sse1, active compounds read low 0.92 | S. cerevisiae deletion strains, locus YPL240C, strain hsp82, active compounds read low 0.994 | S. cerevisiae deletion strains, locus YPL241C, strain CIN2, active compounds read low 0.985 | S. cerevisiae deletion strains, locus YPL256C, strain CLN2, active compounds read low 0.993 | S. cerevisiae deletion strains, locus YPR119W, strain clb2, active compounds read low 0.987 | S. cerevisiae deletion strains, locus YPR141C, strain kar3, active compounds read low 0.996 | S. cerevisiae deletion strains, locus YPR163C, strain tif3, active compounds read low 0.969 | S. cerevisiae deletion strains, locus YPR167C, strain met16, active compounds read low 0.983 | S. cerevisiae deletion strains, strain wtn01, active compounds read low 0.931 | S. cerevisiae strains, strain wild type, active compounds read low 0.964
active: S. cerevisiae deletion strains, locus YLR418C, strain cdc73, active compounds read low 0.83 | S. cerevisiae deletion strains, locus YML032C, strain rad52, active compounds read low 0.8 | S. cerevisiae deletion strains, locus YMR125W, strain sto1, active compounds read low 1.11 [resistant] | S. cerevisiae deletion strains, locus YNL248C, strain rpa49, active compounds read low 0.861 | S. cerevisiae deletion strains, locus YNL307C, strain MCK1, active compounds read low 0.905
